Reference: PubChem BioAssay AID1851 (National Center for Advancing Translational Sciences (NCATS), 2009)
About 5,100 (32%) of roughly 16,000 compounds were called active. About 25% were inconclusive and are not listed. The list shows a part of the results. Unmarked numbers belong to inactive results. The call rests on the fitted dose curve; in most records, active means well fitted curve in the direction sought with a large enough effect; inconclusive means small, poorly fitted or top-dose-only effect, or effect the other way; inactive means no such curve, though single readings can be large or run the other way.

These molecules were tested against Cytochrome P450 3A4 (Homo sapiens) (UniProt P08684) (assay: Cytochrome panel assay with activity outcomes). Conditions: recombinant CYP, pro-luciferin dealkylation, luminescence, p450-cyp3a4; series mostly up to 57.1 µM; activity, negative = inhibition: at the top concentration.
Chain of Cytochrome P450 3A4 (Homo sapiens) (P08684 whole entry, looked up): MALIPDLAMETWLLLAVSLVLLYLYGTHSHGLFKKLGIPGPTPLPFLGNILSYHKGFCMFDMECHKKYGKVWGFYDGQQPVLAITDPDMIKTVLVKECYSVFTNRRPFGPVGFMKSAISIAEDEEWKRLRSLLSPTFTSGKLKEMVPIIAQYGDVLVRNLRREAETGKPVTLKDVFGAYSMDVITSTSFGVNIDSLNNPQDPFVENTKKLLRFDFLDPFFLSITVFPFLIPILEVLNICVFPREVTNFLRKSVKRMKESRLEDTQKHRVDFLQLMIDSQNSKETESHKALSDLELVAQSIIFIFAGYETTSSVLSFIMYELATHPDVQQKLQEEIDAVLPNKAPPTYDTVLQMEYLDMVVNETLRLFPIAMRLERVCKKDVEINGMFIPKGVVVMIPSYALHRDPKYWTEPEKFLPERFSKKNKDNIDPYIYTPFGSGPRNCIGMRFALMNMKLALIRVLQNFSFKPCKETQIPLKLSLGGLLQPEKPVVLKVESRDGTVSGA
On the % scale 0 is the no-effect control and ±100 the full control effect.

SMILES	AC50	activity, negative = inhibition
CCc1nnc(NC(=O)CSc2nc3cc4c(cc3cc2C)OCCO4)s1	14.1 µM (active)	–
COCCNc1ncnc2ccc(-c3ccccc3C(F)(F)F)cc12	15.8 µM (active)	–
O=C(O)CN1CCN(Cc2ccc(F)cc2Cl)C1=O	2.24 µM (active)	–
COc1cccc(-c2cc(NCc3cccnc3)ncn2)c1	3.98 µM (active)	–
O=C(N/N=C/c1ccccn1)c1ccc(Br)o1	–	1.3%
CC1(O)c2ccccc2C(=O)N1CCc1ccccc1F (configuration not stated)	–	-27%
CCN1CCN(Cc2ccc(NC(=O)Nc3cccs3)cc2)CC1	–	-16.6%
CNC(=O)[C@H](C)[C@@H]1C[C@@]1(C)[C@@H](NC(=O)OCc1ccccc1)c1ccccc1	2.51 µM (active)	–
CCOc1ccc(N2C(=O)/C(=C/c3cccs3)N(CC(=O)OC)C2=S)cc1	–	-26.9%
N[C@@H](Cn1ccc(=O)n(Cc2ccccc2C(=O)O)c1=O)C(=O)O	–	-9.72%
O=C(OCc1ccc(Cl)cc1Cl)c1cccnc1Cl	–	-0.666%
O=C(Nc1ccccc1)N1CCC2(CCNCC2)CC1	–	28.2%
CC(=O)Nc1ccc(-c2cc(C(=O)O)c3cc4ccccc4cc3n2)cc1	–	-8.77% [at 11.4 µM]
O=C(c1cc(C(F)(F)F)cc(C(F)(F)F)c1)N1CCC2(CCCN(Cc3nccs3)C2)CC1	20 µM (active)	–
C/C(=N\NC(=S)Nc1cccc(C)c1)c1ccccc1	8.91 µM (active)	–
COc1cccc(CN2C(=O)N(C(C)C)C(N(O)C(=O)NC(C)C)C2(C)C)c1OC (configuration not stated)	–	-12.5% [at 2.29 µM]
CCCCOC(=O)Nc1nc2ccccc2s1	–	0.331% [at 11.4 µM]
O=[N+]([O-])c1ccc2nc(-c3ccccc3)n(OCc3ccc(Cl)cc3)c2c1	–	1.45%
COc1ccc(C(C(=O)NC2CCCCC2)N(C(=O)Cc2c[nH]c3ccccc23)c2ccc(NC(C)=O)cc2)cc1OC (configuration not stated)	3.16 µM (active)	–
O=c1c(-c2cccs2)nc2cnc(N3CCNCC3)nc2n1Cc1cccs1	2.51 µM (active)	–
C(/C=C/c1ccco1)=N/N1CCN(c2ccccc2)CC1	–	7.59%
Clc1ccc(COc2ccccn2)cc1Cl	–	-7.19% [at 2.29 µM]
CCN(CC)C(=O)Cn1cc(/C=C(\C#N)C(=O)N2CCN(c3ccccc3)CC2)c2ccccc21	0.891 µM (active)	–

SMILES	AC50	activity, negative = inhibition
O=C(O)C1CC2(C1)CC(C(=O)O)C2 (configuration not stated)	–	5.16% [at 11.4 µM]
COc1cc(CC(=O)O)c(C(C)=O)cc1OC	inactive	–
CCN(CC)S(=O)(=O)c1cc(C(=O)Nc2ccncc2)ccc1Cl	1 µM (active)	–
COc1ccccc1CN1CCC2(CC1)CCN(C(C)=O)CC2	–	-8.53%
COC(=O)N1CCC[C@@]2(CCN(c3ncccn3)C2)C1	–	-17.7%
c1ccc(-c2nnc(SCc3nc4ccccc4[nH]3)n2Cc2ccco2)cc1	2 µM (active)	–
COc1ccc(OC)c(C2C(C(=O)Nc3nc4ccccc4s3)=C(C)NC3=C2C(=O)CCC3)c1 (configuration not stated)	2.24 µM (active)	–
O=C(O)/C=C(/C(=O)O)[C@]12CCN3CC4=CCO[C@@H]5CC(=O)N[C@@H]1[C@H]5[C@H]4C[C@H]32	–	2.64% [at 11.4 µM]
Cc1cc(C)c2[nH]c(=O)c(CN(Cc3ccco3)C(=O)c3cccs3)cc2c1	2.82 µM (active)	–
O=C(CN(c1ccccc1)S(=O)(=O)c1ccccc1[N+](=O)[O-])NN=C1CCCCCCC1	–	14.3%
Cc1cc(Br)cc(C)c1OCCCCN(C)C	–	17%
Cc1cc(C)c(S(=O)(=O)Nc2ccccc2C(F)(F)F)c(C)c1	2.51 µM (active)	–
CCc1ccccc1NC(=S)NCc1ccc2c(c1)OCO2	4.47 µM (active)	–
c1ccc2c(Nc3ccncc3)nc(-c3ccc4c(c3)OCO4)nc2c1	0.501 µM (active)	–
CCOc1cc(/C=C2/NC(=O)N(CC(=O)Nc3cccc(C)c3)C2=O)ccc1OC	1.78 µM (active)	–
Cc1cccc(C(=O)NC(=S)N2CCN(C)CC2)c1	–	-11.2%
COc1ccc(S(=O)(=O)N2CCc3ccccc3C2)cc1OC	15.8 µM (active)	–
NC1=NC2(CCCCC2)N=C(Nc2ccc(F)cc2F)N1	–	-29.4%
CC(O)(CS(=O)(=O)Cc1ccc(Cl)cc1)C(=O)Nc1cccc(C(F)(F)F)c1 (configuration not stated)	2 µM (active)	–
CNc1ncncc1-c1ccccc1C	0.631 µM (active)	–
CN1CCc2cc(Cl)c(O)cc2[C@@H](c2ccccc2)C1	–	-0.12%
C=CCn1c(-c2cccn(Cc3ccccc3)c2=O)n[nH]c1=S	12.6 µM (active)	–
Cc1cccc(Oc2ncnc3onc(C)c23)c1C	–	-11%

SMILES	AC50	activity, negative = inhibition
CC1(C)[C@@H]2CC[C@]1(C)[C@@H](OC(=O)/C=C\c1ccccc1)C2	–	-9.57% [at 11.4 µM]
COc1cc2c(c(O)c1OC)C(=O)C(OC)CCC2 (configuration not stated)	–	-10.9%
Cc1ccc(Cn2nnc3c(=O)[nH]c(C4CCN(C(=O)Cc5cccs5)CC4)nc32)cc1	4.47 µM (active)	–
O=C(NC(NCc1ccccc1)C(Cl)(Cl)Cl)c1cccnc1 (configuration not stated)	12.6 µM (active)	–
CCNC(=O)COC(=O)c1cc(=O)[nH]c2ccccc12	–	15.8%
COC(=O)C(NS(=O)(=O)c1ccc(NC(C)=O)cc1)C(C)C (configuration not stated)	–	-23.1%
CCOc1ccc(NC(=S)N(Cc2ccc(Cl)cc2)Cc2ccco2)cc1	3.55 µM (active)	–
CC(=O)NCCn1c(SCC(=O)NCc2ccco2)nc2ccccc2c1=O	15.8 µM (active)	–
O=C(C1CCN(S(=O)(=O)c2cccc3nsnc23)CC1)N1CCCc2ccccc21	14.1 µM (active)	–
COc1ccc(CCNC(=O)Cn2cnc3c2c(=O)n(C)c(=O)n3C)cc1OC	15.8 µM (active)	–
COc1ccc(OC)c2[nH]c(=O)c(CCNC(=O)c3ccc(S(=O)(=O)N4CCCC4)cc3)cc12	15.8 µM (active)	–
Nc1nonc1-c1noc(CCCN2C(=O)c3ccccc3C2=O)n1	7.94 µM (active)	–
C[C@@H](c1ccccc1)N1C(=O)[C@H]2[C@@H]3[C@H](O)C=CC(=O)[C@H]3CC[C@H]2C1=O	–	-17.4% [at 11.4 µM]
CCCS(=O)(=O)N1CCCC(C(=O)NCCN(C)Cc2ccccc2)C1 (configuration not stated)	–	12.8% [at 2.29 µM]
O=C(Nc1ccccc1)N(Cc1ccccc1)CC(O)C(F)(F)F (configuration not stated)	–	-16%
Nc1nonc1-n1nncc1-c1ccccc1	15.8 µM (active)	–
COc1cccc(NC(=O)COC(=O)c2nc3nccc(C)n3n2)c1	–	-9.81%
CCCn1c(=O)c2[nH]c(-c3ccc(OCC(=O)NCCN)cc3)nc2n(CCC)c1=O	2.51 µM (active)	–
O=C(CSc1nc2ccccc2[nH]1)Nc1c(F)cccc1F	14.1 µM (active)	–
COc1ccc(CCNC(=O)c2ccc3c(=O)n(Cc4ccco4)c(=S)[nH]c3c2)cc1OC	0.631 µM (active)	–
Cc1ncc2c(c1O)COP(=O)(O)OC2	–	2.6%
COc1cccc(C(C#N)N2N=C(C)CC2(C)C)c1O (configuration not stated)	–	-11.6%
O=C(O)[C@@H](O)[C@@H](O)[C@@H](O)[C@@H](O)C(=O)O (tested in a mixture with another compound)	–	-10.1% [at 25.6 µM]

SMILES	AC50	activity, negative = inhibition
CCOC(=O)NC(NC(=O)OCC)C(=O)c1ccc(F)cc1	–	-7.15%
NCCSc1nc(-c2ccccc2)c(-c2ccccc2)o1	–	-23.1% [at 11.4 µM]
CC1(C)S[C@@H]2[C@H](NC(=O)[C@H](C(=O)O)c3ccsc3)C(=O)N2[C@H]1C(=O)O	–	-5.72% [at 25.6 µM]
Cc1ccc(CS(=O)(=O)CCC(=O)NCCCN2CCCC2)cc1	28.2 µM (active)	–
CC(=O)[C@H]([C@@H](c1ccccc1)N1CCOCC1)N1CCOCC1	–	-29.9% [at 11.4 µM]
CC(=O)N(/N=C/c1cccc(C)c1)c1nc(-c2ccc(Br)cc2)cs1	–	-11.8%
CC(=O)c1ccc(OC(=O)C2c3ccccc3Oc3ccccc32)cc1	–	10.9% [at 2.29 µM]
CCOC(=O)c1cccc(C(=O)OCC)n1	–	-1.92%
Cc1ccc(Sc2c([N+](=O)[O-])ncn2C)cc1	–	11.7% [at 2.29 µM]
CCOC(=O)C(C)CC(C)C(=O)N1CCOCCN(C(=O)C(C)CC(C)C(=O)OCC)CCOCC1 (configuration not stated)	11.2 µM (active)	–
O=C(Nc1ccccc1)N1CCOCC1	–	-4.6%
Cc1cccc(C)c1NC(=O)N1CCC(N2CCCCC2)CC1	–	-21.5%
CC(C)(C)C(=O)OCc1cn(-c2ccc(Cl)cc2)nn1	–	-21.3%
Cn1c(=O)c2[nH]c(CCC(=O)O)nc2n(C)c1=O	–	-3% [at 11.4 µM]
COc1ncc2ncc(=O)n(C3CC3)c2n1	–	-9.36%
CN1CCN(c2ccc([N+](=O)[O-])cc2NC(=O)c2ccccc2Cl)CC1	–	13%
CCOC(=O)c1[nH]c2ccc(OC)cc2c1NC(=O)c1ccc2c(c1)OCO2	1.41 µM (active)	–
COc1ccc(-c2nc3ccccc3c(=O)n2N)cc1	–	-5.9% [at 11.4 µM]
CCC(=O)NC(=S)Nc1ccc(NC(=O)COc2ccc(Cl)cc2Cl)cc1	12.6 µM (active)	–
O=C(O)/C=C\c1ccc(O)c(O)c1	–	-6.21% [at 25.6 µM]
COc1ccc(C2C(C(=O)c3ccco3)=C(O)C(=O)N2Cc2cccnc2)cc1OC (configuration not stated)	–	-18.7%
O=C(CCc1ccccc1)NNC(=O)C1CCCCC1	–	-0.205% [at 2.29 µM]
CC(=O)OC[C@H]1O[C@@H](ON=C(C)C)[C@H](OC(C)=O)[C@@H](OC(C)=O)[C@H]1OC(C)=O	–	-17.9% [at 11.4 µM]
